# SNCA expr inhib: Primary qHTS assay for inhibitors of alpha-synuclein gene (SNCA) expression; 0.17% of 140,000 active; AID 1671194, 2021; HEK-293 SNCA-luciferase knock-in, luminescence, 24 h; Potency, µM (top dose mostly 57.2 µM), inactives show top-dose activity change, negative = inhibition, hits mostly inhibitors;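 also: potency is read from the fitted curve at half-maximal effect; plate controls were DMSO cells for no effect and cell-free wells for full effect; nearly all actives have a fitted effect of over 45% in size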
# IP6K1 inhibitor: Primary qHTS assay for small molecule inhibitors of Inositol hexaphosphate kinase 1 (IP6K1). AID 1645851, 2021. IP6K1 kinase, ADP-Glo luminescence, 2 h; active compounds read low. activity change, % (series mostly up to about 58 µM). 0.81% of 140,000 active. Inositol hexakisphosphate kinase 1 (Homo sapiens), Q92551; in the data active = activity change below about -25%; also: % is scaled to controls: 0 for no effect and ±100 for the full control effect
#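 ADP-Glo luminescence measures ADP made by human IP6K1 during a 2 h RT reaction with ATP/IP6 (mix at 1.3 mM/130 uM); top library doses 57.5 and 19.1 uM final.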
# KDM5B inh: Primary screen for KDM5B Histone Demethylases FDH-coupled qHTS. KDM5B demethylase, FDH-coupled NADH fluorescence (FDH is formaldehyde dehydrogenase). 2.6% of 220,000 active. Potency, µM (top dose mostly 57.7 µM), usual class: inhibitors; also: potency is read from the fitted curve at half-maximal effect; 0% is about no effect; nearly all actives have a fitted effect of over 70% in size
# Target sequence (Q9UGL1 whole entry, looked up): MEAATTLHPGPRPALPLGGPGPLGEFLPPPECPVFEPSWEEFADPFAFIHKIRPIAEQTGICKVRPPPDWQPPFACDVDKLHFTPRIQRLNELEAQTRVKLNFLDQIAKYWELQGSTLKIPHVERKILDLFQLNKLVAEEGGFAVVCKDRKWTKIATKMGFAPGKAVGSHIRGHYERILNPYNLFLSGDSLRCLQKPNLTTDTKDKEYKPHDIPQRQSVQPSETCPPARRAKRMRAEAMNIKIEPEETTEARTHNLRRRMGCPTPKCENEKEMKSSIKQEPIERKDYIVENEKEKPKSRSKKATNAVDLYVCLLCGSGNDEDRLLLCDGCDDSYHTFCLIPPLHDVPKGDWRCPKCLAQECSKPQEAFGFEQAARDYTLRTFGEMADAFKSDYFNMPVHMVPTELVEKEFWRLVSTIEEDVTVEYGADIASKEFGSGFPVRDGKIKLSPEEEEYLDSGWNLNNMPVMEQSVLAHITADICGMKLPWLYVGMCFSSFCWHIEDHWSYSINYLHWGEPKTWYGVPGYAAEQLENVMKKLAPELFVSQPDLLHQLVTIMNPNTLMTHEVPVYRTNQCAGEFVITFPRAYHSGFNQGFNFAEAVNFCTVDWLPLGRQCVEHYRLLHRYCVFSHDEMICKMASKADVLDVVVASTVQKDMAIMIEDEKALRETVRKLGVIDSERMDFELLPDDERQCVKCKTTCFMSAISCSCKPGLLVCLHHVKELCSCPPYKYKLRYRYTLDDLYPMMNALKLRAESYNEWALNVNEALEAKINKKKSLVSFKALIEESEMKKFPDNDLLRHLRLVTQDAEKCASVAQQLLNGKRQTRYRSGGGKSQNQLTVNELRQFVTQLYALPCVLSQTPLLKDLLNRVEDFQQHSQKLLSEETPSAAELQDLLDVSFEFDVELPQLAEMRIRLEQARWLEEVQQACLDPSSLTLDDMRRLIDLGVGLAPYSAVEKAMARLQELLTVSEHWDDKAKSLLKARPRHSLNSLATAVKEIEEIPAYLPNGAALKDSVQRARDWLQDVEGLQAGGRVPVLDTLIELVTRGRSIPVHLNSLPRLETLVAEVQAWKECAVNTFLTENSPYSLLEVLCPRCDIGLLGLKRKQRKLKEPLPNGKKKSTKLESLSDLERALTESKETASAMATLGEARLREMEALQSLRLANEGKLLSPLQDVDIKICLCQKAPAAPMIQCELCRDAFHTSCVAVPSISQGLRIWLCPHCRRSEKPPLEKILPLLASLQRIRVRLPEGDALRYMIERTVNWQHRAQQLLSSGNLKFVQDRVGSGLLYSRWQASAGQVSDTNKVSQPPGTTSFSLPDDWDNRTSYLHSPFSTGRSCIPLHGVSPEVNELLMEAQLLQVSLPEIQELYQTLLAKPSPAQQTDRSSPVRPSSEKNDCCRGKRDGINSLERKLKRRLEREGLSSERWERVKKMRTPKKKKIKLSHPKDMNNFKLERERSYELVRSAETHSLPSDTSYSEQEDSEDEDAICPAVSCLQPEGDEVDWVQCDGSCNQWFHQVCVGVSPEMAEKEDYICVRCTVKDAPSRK
#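 Inhibition is measured as reduced NADH fluorescence generation from FDH coupling to formaldehyde release. Truncated KDM5BΔAP at 200 nM final acts on H3K4me3 peptide (12.5 µM in substrate mix) in pH 7.5 HEPES buffer with Tween-20, 30 min, room temperature.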
# SNCA viab count: GF-AFC viability counterscreen for inhibitors of alpha-synuclein gene (SNCA) expression; HEK-293-SNCA-luc viability, GF-AFC fluorescence, 24 h; Potency, µM (titrated, usually from 57.1 µM), for inactives: top-dose activity change, negative = cytotoxicity, hits mostly cytotoxic; 0.12% of 150,000 active; AID 1671193, 2021;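 also: potency is read from the fitted curve at half-maximal effect; 0% = DMSO-treated cells and -100% = medium-only wells without cells; nearly all actives have a fitted effect of over 30% in size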
#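 Cytotoxicity counterscreen: after 24 h compound treatment of genome-edited SNCA-luciferase HEK-293 cells, live-cell protease substrate GF-AFC read by fluorescence after 30 min; activity scaled between DMSO (0%) and medium-only (-100%), curves Hill-fitted.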
# * = called active by the depositor; i = inactive; ? = inconclusive; . = not tested or not shown; ! = not confirmed by another sample; [ ] = another dose, or the depositor's remark. The list is not random: actives were taken first. Their share in the collection is about 3%. Unless noted, calls follow the shape of the dose curve; as a rule, active = well fitted curve in the direction sought with a large enough effect; inconclusive = small, poorly fitted or top-dose-only effect, or another doubt; inactive = no such curve, though single readings can be large; an effect the other way counts as inactive or inconclusive.
SMILES,SNCA expr inhib,IP6K1 inhibitor,KDM5B inh,SNCA viab count
COCC(=O)N1CCc2nc(-c3ccccc3)nc(-c3ccc(OC)cc3)c2C1,-21%,-9,22µM*,-18%
Cc1cc(-c2ccc(C)c(S(=O)(=O)N(Cc3cccs3)C(C)C)c2)on1,?,6,?,-13%
O=C(c1ccc(F)cc1)N1CCN(c2nnc3ccccn23)CC1,-3%,44,28µM*,7%
CC(C)(C)c1ccc(C(=O)Nc2nc3c(s2)C[C@@H]2[C@](C)(CO)[C@H](O)CC[C@@]2(C)[C@@H]3CC(=O)N2CCOCC2)cc1,0%,-8,28µM*,-5%
COc1cccc(-c2ccnc(-c3nnc(C)n3Cc3ccccc3)c2)c1,33%[87.6 µM],-6,35µM*,-5%[87.6 µM]
COCC(=O)N[C@H]1CO[C@H]2[C@@H]1OC[C@@H]2Nc1nccc(-c2ccc(OC)cc2)n1,19%[87.6 µM],0,35µM*,-5%[87.6 µM]
O=C(O)c1cccnc1,4.3µM*!,3,.,4.3µM*!
Cc1noc([C@@H]2CN(C(=O)CCc3c[nH]c4ccccc34)C[C@H]2CO)n1,-11%,-9,i,-1%
C[S+](=O)([O-])CCn1ncc2cc(OCc3cccc(-c4ccccc4F)c3)ccc21,-12%[87.6 µM],-8,?,-20%[87.6 µM]
Cc1ccccc1-c1cnc2[nH]cc(CC(=O)NCCN(C)C)c2c1,?,-15,35µM*,8%[87.6 µM]
COCc1cn2c(=O)n(C)cc(-c3ccc(OC)nc3)c2n1,2%[87.6 µM],-18,i,-10%[87.6 µM]
O=[S+]([O-])(c1cccc(C(F)(F)F)c1)N1CCCN(c2ccnc3ccnn23)CC1,0%,-7,.,10%
O=C(C1CC1)N1CCN(c2nc3ncccc3o2)CC1,-8%[87.6 µM],2,?,2%[87.6 µM]
Cc1ccccc1-c1cnc2[nH]cc(CC(=O)N3CCOCC3)c2c1,-18%[87.6 µM],-17,35µM*,-11%[87.6 µM]
CN(C)c1cc(=O)c2ccnc(-c3ccc(F)c(Cl)c3)c2o1,1%[87.6 µM],-17,35µM*,9%[87.6 µM]
COc1ccc(-c2[nH]nc3ncc(-c4cccnc4OC)nc23)c(C)c1,1%[87.6 µM],8,35µM*,6%[87.6 µM]
COc1ccccc1-n1nc(-c2c(C)nc3scc(CC(=O)NCc4ccccc4)n3c2=O)cc1C,3%,7,25µM*,-15%
COc1ccc(Cl)cc1-c1ccc2c(c1)C(=O)N1CCN(C(=O)CO)C[C@@H]1C(=O)N2,?,4,35µM*,1%[87.6 µM]
Cc1nn(-c2ccccc2)c2c1C(C)N(C1CCCN(C(=O)C3CCCC3)C1)C2=O (stereo unspecified),.,22,.,.
Cc1noc(C)c1[S+](=O)([O-])N1CCCC(C(=O)N2CCC(c3nc4ccncc4[nH]3)CC2)C1 (stereo unspecified),2%,2,.,8%
COc1ccc(-c2cc3nc4c(c(=O)n3[nH]2)CN(C(=O)CN(C)S(=O)(=O)c2cnc[nH]2)CC4)cc1,?,-10,25µM*,4%
O=C(NCCc1ccccc1)C1CCN(c2ccnc3ccnn23)CC1,2%[87.6 µM],16,.,-15%[87.6 µM]
Cc1nn(-c2ccccc2)c2c1C(C)N(C1CCN(C(=O)Nc3ccc(Cl)cc3)C1)C2=O (stereo unspecified),.,-14,.,.
COCc1ccc2c(c1)c(OC(C)(C)C(=O)NCCCN1CCCC1=O)nn2CCC(C)C,-23%,-6,?,-5%
O=C(COc1ccccc1)NCc1nnc2ccc(-c3ccc(Cl)cc3)nn12,9%,-2,?,9%
SMILES,SNCA expr inhib,IP6K1 inhibitor,KDM5B inh,SNCA viab count
COc1ccccc1CNC(=O)c1cc2c(N3CCCC3)nc(C)cn2n1,-9%,13,28µM*,4%
O=C(NCCC1CCCCC1)c1ccc2nccn2c1,83%[87.6 µM],-5,28µM*,1%[87.6 µM]
COc1ccc(-c2nc(C)nc3c2CN(C(C)=O)CC3)cc1,3%[87.6 µM],12,?,11%[87.6 µM]
CN(C)CCNC(=O)c1cc(-c2ccc(F)cc2)cc2ncn(C)c12,15%[87.6 µM],1,28µM*,10%[87.6 µM]
CN(C)CCNC(=O)C1(C)CN(Cc2ccccc2)Cc2ccc(N3CCOCC3)nc21 (stereo unspecified),-16%[87.6 µM],-2,35µM*,-5%[87.6 µM]
O=C(C[C@@H]1CCNC[C@@H]1Cc1cc(-c2ccccc2)on1)NCc1ccc(F)cc1,?,13,i,1%[87.6 µM]
COc1cccc2c1C(=O)c1c(O)c3c(c(O)c1C2=O)C[C@@](O)(C(C)=O)C[C@H]3O[C@H]1C[C@H](N)[C@H](O)[C@H](C)O1,0.24µM*,.,.,?
O=C(NCc1ccccc1Cl)c1nc2sccn2c1-c1ccncc1,-8%,17,.,2%
Oc1ccc(-c2nc(C3CC3)nc3c2CN(Cc2ccc(OC(F)(F)F)cc2)CC3)cc1,9%,6,i,6%
CC1(C(=O)NCc2ccccc2)CN(Cc2ccccc2)Cc2ccc(N3CCOCC3)nc21 (stereo unspecified),-20%,8,22µM*,-26%
COc1ccc(CC2CCOC3(CCN(C(=O)c4ccc(C)s4)CC3)C2)cc1 (stereo unspecified),1%,6,.,2%
COCCNC(=O)c1cc(-c2ccc(OC)cc2)nc2c1cnn2C,-2%,11,.,-2%
CN1Cc2ccc(N3CCOCC3)nc2C(C)(C(=O)NCCCn2ccnc2)C1 (stereo unspecified),7%[87.6 µM],3,32µM*,6%[87.6 µM]
O=C(CCCc1c[nH]c2ccccc12)N1CCc2c(nc3cc(-c4ccccc4)[nH]n3c2=O)C1,-9%,23,?,-4%
CCOCCNC(=O)c1c(C)nc2cnccn12,.,2,.,.
CCc1nc2c(c(-c3ccc(Cl)cc3)n1)CCN(CC1CC1)CC2,20%[87.6 µM],-1,28µM*,-7%[87.6 µM]
CCC1Oc2ccc(NC(=O)c3ccc(OC)c(OC)c3)cc2CN(Cc2ccc(Cl)cc2)C1=O (stereo unspecified),?,-16,28µM*,?
COCCN1CCCCCC(O)c2cc(C(=O)NC3CCC3)ccc21 (stereo unspecified),31%,0,32µM*,5%
Cn1cccc1C(=O)N1CCC(Nc2cccnc2)C1 (stereo unspecified),-5%,6,i,9%
CCCc1noc(-c2ccn3c(CNC(=O)c4ccc(OC)cc4)nnc3c2)n1,28%,11,?,6%
CN(c1cc(=O)c2ccnc(-c3ccccc3Oc3ccccc3)c2o1)C1CCOCC1,33%[87.6 µM],16,i,2%[87.6 µM]
O=[S+]1([O-])NC2(CCN(CC3CCCCC3)CC2)COc2ccccc21,5%,-6,71µM*,-2%
COc1cccc(CCNC(=O)c2c(C)noc2-c2ccc(OC(F)(F)F)cc2)c1,16%,7,i,?
O[C@]1(c2ccccc2)CCN(Cc2ccco2)C[C@H]1N1CCCC1,-25%,18,?,-20%
O[C@]1(c2ccccc2)CCN(Cc2ccncc2)C[C@H]1N1CCCC1,12%,21,6.3µM*,-18%
